Consider 92 compounds from PubChem BioAssay AID463187 (University of Pittsburgh Molecular Library Screening Center, 2010).

Among all 220,000 compounds or so, about 1,500 (0.68%) were called active. The full list was thinned out, with actives kept by preference. A number with no mark means an inactive call.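 How the source made its calls: active means Hck-Nef kinase inhibition above about 50% (limit read from the data); inactive means inhibition below that limit.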

Tyrosine-protein kinase HCK (Homo sapiens), sequence (P08631 whole entry, looked up): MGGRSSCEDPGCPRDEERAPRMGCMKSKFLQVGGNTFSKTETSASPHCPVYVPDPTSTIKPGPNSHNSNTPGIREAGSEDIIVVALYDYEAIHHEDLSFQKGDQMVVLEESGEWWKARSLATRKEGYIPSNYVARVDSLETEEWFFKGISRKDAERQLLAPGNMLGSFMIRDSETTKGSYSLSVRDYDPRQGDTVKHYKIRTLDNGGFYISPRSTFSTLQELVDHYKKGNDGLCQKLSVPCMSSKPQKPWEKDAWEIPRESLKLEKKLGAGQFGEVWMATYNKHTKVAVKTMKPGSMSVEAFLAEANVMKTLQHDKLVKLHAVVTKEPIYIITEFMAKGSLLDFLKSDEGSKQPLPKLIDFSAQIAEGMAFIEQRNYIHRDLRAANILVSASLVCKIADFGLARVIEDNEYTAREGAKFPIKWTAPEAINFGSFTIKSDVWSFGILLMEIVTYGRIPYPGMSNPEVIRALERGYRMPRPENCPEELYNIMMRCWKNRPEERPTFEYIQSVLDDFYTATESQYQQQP

This test addresses Tyrosine-protein kinase HCK (Homo sapiens) (UniProt P08631). As to the kind of experiment: Hck:Nef complex kinase activity blockers – biochemical, Z-Lyte FRET, 384-well, Hck-YEEI, primary screen (AID 463187).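 Further: 0% = DMSO with Hck plus Nef and 100% = Hck alone without Nef.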 Conditions: Recombinant Hck-YEEI plus Nef, Z-Lyte FRET kinase assay; at 20 µM; active compounds read high.
Consider `CCc1nnc(NC(=O)CSc2nc(SC)ns2)s1`, for which the inhibition was 8.82%.
Next, `COC(=O)c1ccc(OCC(O)CN(CCO)CC(O)Cn2ccc3ccccc32)cc1` (configuration not stated): 60.4% (active).
Then `CCOc1ccc(N2C(=O)Nc3ccccc3C2(O)C(=O)NCc2ccco2)cc1` (configuration not stated), with 20.7%.
Then `CCOC(=O)COc1cc(OCC(=O)OCC)c2c(=O)cc(-c3ccccc3)oc2c1`, with -0.0489%; and `COc1cccc(C(=O)N2CCCC(CCC(=O)NCc3ccc(F)c(F)c3)C2)c1` (configuration not stated), with 18.6%.
As for `O=c1cc(-c2ccccc2)[nH]c2cc(F)ccc12`, the inhibition is 2.23%.
Then `CCOc1ccccc1C1C(C(=O)OC)=CN(C)C=C1C(=O)OC`, with 71.8% (active); and `CC(=O)Nc1ccc(SCC(=O)Nc2ccccc2Oc2ccccc2)cc1`, with 0.985%; and `Cc1cc(C)c2c(n1)nn1c(N3CCOCC3)cc(C)nc21`, with 58.8% (active).
Next, `CC1(C)CC(=O)C(C2c3ccccc3S(=O)(=O)c3ccccc32)C(=O)C1`: 2.74%.
Next, `O=[N+]([O-])c1ccccc1N/N=C1\CCc2ccccc21`: -4.18%.
On to `CCCc1nc2ccccc2c(C(=O)OCC(=O)c2ccc3c(c2)NC(=O)CO3)c1CC`, for which the inhibition is -1.08%.
Regarding `COc1ccc(CCNC(=O)COC(=O)/C=C/c2cccs2)cc1OC`, the inhibition was 19.3%.
Next, `COc1cccc(Nc2nnc(SCC(=O)N3CC(=O)Nc4ccccc43)s2)c1`: 36.9%.
Next, `Cc1ccc(-c2nc(SCC(=O)Nc3ccccc3OC(F)F)c3c(C)c(C(=O)O)sc3n2)cc1`: 98.6% (active); `COc1ccccc1C(=O)Oc1ccc(N2C(=O)CCC2=O)cc1`: 1.47%.
For `Cc1cc(C)c2c(n1)nn1c(N3CCN(c4cccc(Cl)c4)CC3)cc(C)nc21`, the inhibition was 35.2%.
Then `Cc1ccc2nc(-c3ccncc3)cc(C(=O)Nc3ccc4c(c3)OCCO4)c2c1`, with -4.23%; and `CCNC(=S)NNC(=O)c1ccc2ncccc2c1`, with 27.6%; and `Cc1ccc(-n2c(=O)c(C#N)cc3c(=O)n4ccccc4nc32)cc1C`, with 73.3% (active).
For the compound `O=C(NCC1CCCCC1)c1cc(S(=O)(=O)N2CCCCC2)ccc1N1CCOCC1`, the inhibition was 19.1%.
In the case of `Cc1ccc(NC(=O)CN(C)CC(=O)Nc2cccc(F)c2)cc1[N+](=O)[O-]`, the inhibition is -0.303%.
`CCOc1ccc(-c2nc(N)ncc2-c2ccccc2OC)c(O)c1`: the inhibition was 75.3% (active).
Then `Cc1ccc2nc(-c3ccncc3)cc(C(=O)Nc3ccc(OC(F)F)cc3)c2c1`, with 53.4% (active); and `COc1ccc(-c2cc3nc(C)c(CCC(=O)NC(C)CCc4ccco4)c(C)n3n2)c(OC)c1` (configuration not stated), with -1.24%.
As to `Cc1cnc(C(=O)N2CCCC(C(=O)c3ccc(C(F)(F)F)cc3)C2)cn1` (configuration not stated), the inhibition was 17.7%.
For the compound `O=[N+]([O-])c1cc(Cl)cc(/C=N/NC(=S)Nc2cc(S(=O)(=O)N3CCOCC3)ccc2Cl)c1O`, the inhibition was 68.6% (active).
Then `CC(=O)Oc1ccc2c(C)c(CC(C)O)c(=O)oc2c1` (configuration not stated), with 81.8% (active); and `CNC(=S)Nc1ccc([N+](=O)[O-])cc1`, with 21.3%; and `O=C(N/N=C/c1ccco1)c1ccc(C(=O)N/N=C/c2ccco2)o1`, with -0.711%.
Then `COc1ccc(-c2cc(C(=O)NCCCn3ccnc3)no2)cc1`, with -9.96%; and `CCOC(=O)N/N=C/c1cccnc1`, with -26.2%.
Then `O=C(NCc1ccco1)c1nn2cccnc2c1Cl`, with 20.7%.
In the case of `COc1ccc(C(=O)Nc2ccc(S(=O)(=O)Nc3onc(C)c3C)cc2)cc1OC`, the inhibition was 2.01%.
Next, `COC(=O)CN1C(=S)N(c2ccccc2)C(=O)C1CC(=O)Nc1ccc(Cl)cc1` (configuration not stated): 2.46%; `Cc1cc(C)cc(C(=O)NC(=S)Nc2ccc3[nH]c(=O)[nH]c3c2)c1`: 2.61%.
Next, `CC(C)NC(=O)/C(C#N)=C\c1ccc(N(C)C)c(Br)c1`: 7.25%; `CS(=O)(=O)N(CC(O)Cn1c2ccccc2c2ccccc21)c1cccc2ccccc12` (configuration not stated): 0.481%; `CCc1ccccc1N1CN(Cc2ccco2)CNC1=S`: 3.91%.
Next, `COC(=O)C1=CN(Cc2ccc(OC)c(OC)c2)C=C(C(=O)OC)C1c1cccs1`: 79.3% (active); `CCc1cccc2c(=O)c(C(=O)NCCCOC)c[nH]c12`: -18.3%; `O=C(N/N=C/c1ccc([N+](=O)[O-])o1)c1cccc(S(=O)(=O)N2CCOCC2)c1`: 18.1%.
Regarding `Cc1cc(CNC(=O)c2cccc([N+](=O)[O-])c2)c2ccccc2n1`, the inhibition was 20.7%.
Then `O=C(NCc1cccs1)c1cc(-c2ccccn2)nc2ccc(Br)cc12`, with -19.4%; and `O=C(NNC(=O)c1cccnc1)Nc1ccccc1`, with -0.546%; and `Clc1ccccc1CSc1nnc(-c2ccco2)c(-c2ccco2)n1`, with 21.2%.
Then `COC(=O)Cn1c(=NC(=O)c2cc(OC)c(OC)c(OC)c2)sc2cc(OC)ccc21`, with -1.02%; and `Cc1cc(N)n2nc(-c3ccc(C(C)(C)C)cc3)cc2n1`, with 0.862%; and `Cc1ccc(S(=O)(=O)c2c(N)n(C)c3nc4ccccc4nc23)cc1`, with 52.7% (active).
On to `OC(c1nnc(-c2ccccc2)o1)c1cccs1` (configuration not stated), for which the inhibition was 52.9% (active).
Take `CN(C)S(=O)(=O)c1cccc(-c2nn(-c3ccccc3)cc2/C=C2\SC(=S)N(CC(=O)O)C2=O)c1`: the inhibition was 56.2% (active).
For `Cc1ccc2nc(/C(C#N)=C\c3ccc(OC(=O)c4cccs4)cc3)[nH]c2c1`, the inhibition is 57.1% (active).
As for `CCOC(=O)c1sc(-c2cccc([N+](=O)[O-])c2)cc1N`, the inhibition was 22%.
As to `CN(C)CC(C)(C)CNC(=O)c1cc(Br)cc(Br)c1O`, the inhibition was 21.9%.
Next, `CCn1c(SCC(=O)Nc2ccc(S(=O)(=O)Nc3onc(C)c3C)cc2)nnc1-c1ccccc1`: 0.636%.
Consider `COc1cccc2c1OCC(C(=O)NCc1ccc(Cl)cc1Cl)=C2`, for which the inhibition is 2.65%.
For `CCOC(=O)CSc1nc2ccc(C)cc2[nH]1`, the inhibition was 10.3%.
Regarding `COc1cccc(/C=C2\SC(=N)N(c3ccc(F)cc3)C2=O)c1`, the inhibition was 26.2%.
Then `C=C(C)COc1ccc(-c2nc(N)ncc2-c2ccccc2OC)c(O)c1`, with 68.8% (active).
Then `O=C(c1cnn(-c2ccc(Cl)cc2)c1)c1ccccc1O`, with 17%; and `Cc1cccn2c(=O)c3cc(C#N)c(=NC(=O)c4cccnc4)n(CC4CCCO4)c3nc12` (configuration not stated), with 35.1%.
Turning to `COc1ccc(/C=C2/C(=O)OCc3cc(OC)c(OC)cc32)c(OC)c1`, the inhibition is 1.93%.
Take `O=C(NNC(=O)c1ccc(Cl)cc1Cl)c1cccs1`: the inhibition was 22.7%.
Then `O=C(COC(=O)CSc1nnc(-c2ccc(Cl)cc2)o1)Nc1cc(Cl)cc(Cl)c1`, with 3.81%.
Then `CCN(CC)c1ccc2cc(C(=O)O)c(=O)oc2c1`, with 179% (active); and `CCN(CC)c1ccc2oc(=O)c(C)nc2c1`, with -14.5%; and `Cc1c(Nc2nc3ccccc3nc2NS(=O)(=O)c2cccs2)c(=O)n(-c2ccccc2)n1C`, with -1.3%.
Then `O=C(COc1ccccc1F)NNC(=O)c1ccc(N2CCCCC2)c([N+](=O)[O-])c1`, with 2.35%.
On to `COCC(C)NC(=O)COc1nncc2ccccc12` (configuration not stated), for which the inhibition was 21.5%.
Next, `COc1ccc(NC(=S)NCc2cccs2)c(OC)c1`: 0.854%; `O=C(Nc1ccc(S(=O)(=O)Nc2nccs2)cc1)c1cc(=O)[nH]c2ccccc12`: 8.68%; `CCc1ccc(Nc2nnc(SCC(=O)c3ccc4c(c3)NC(=O)CO4)s2)cc1`: 105% (active).
Then `CC(=O)NC(=S)NNC(=O)c1ccc(Br)cc1`, with -1.36%; and `CCOC(=O)/C(C#N)=C/c1cn(CCC(=O)O)nc1-c1ccc(Br)cc1`, with 20.2%.
Then `CCCNC(=O)N1CCN(C(=O)NCCC)CC1`, with 0.793%; and `O=C(NCc1ccccc1)C1CCCN(S(=O)(=O)c2cccs2)C1` (configuration not stated), with -1.98%.
Take `CN(C)C(=O)c1nc2ccc(Cl)cn2c1CN1CCN(c2ncccn2)CC1`: the inhibition was 16.5%.
Then `COc1ccc(N(CC(=O)NC2CCCC2)C(=O)CS(=O)CC(=O)Nc2ccc3c(c2)OCO3)cc1` (configuration not stated), with 20.7%.
In the case of `COC(=O)C1=CN(C)C=C(C(=O)OC)C1c1ccc(Cl)cc1Cl`, the inhibition is 9.15%.
Then `Cc1ccc(CCC(=O)Nc2ncc(Cc3cc(Cl)ccc3Cl)s2)o1`, with 6.19%; and `O=C(NCc1ccccc1)C1CCCN(c2nc3ccsc3c(=O)s2)C1` (configuration not stated), with 63.7% (active).
In the case of `O=C(O)CCn1cc(/C=C/C(=O)c2ccc(Cl)cc2)c(-c2cccc(Br)c2)n1`, the inhibition was 55% (active).
Next, `O=C(N/N=C/c1ccc([N+](=O)[O-])cc1)C(=O)N1CCCC1`: 6.04%.
In the case of `O=[N+]([O-])c1ccc(F)cc1Oc1nc(-c2cccnc2)nc2ccccc12`, the inhibition was 13.2%.
Then `Cc1cc(Br)ccc1SCC(=O)OCC(=O)NCc1ccc2c(c1)OCO2`, with -1.74%.
Next, `Cc1nn(CC(=O)Nc2ccc(N(C)C)cc2)c(C)c1[N+](=O)[O-]`: 4.36%.
Then `Cc1nnc(SCC(=O)NNC(=O)c2ccc(Cl)cc2)n1CC1CCCO1` (configuration not stated), with 22.1%; and `COc1cc(NC(=O)COC(=O)CSc2ccc3ccccc3c2)c(C)cc1[N+](=O)[O-]`, with 2.59%; and `COc1ccccc1N(C)S(=O)(=O)c1ccc(C(=O)NC2CCCCCC2)cc1`, with 0.492%.
Regarding `Clc1ccc(-n2nnnc2CN2CCCCC2)cc1Cl`, the inhibition was 2.13%.
As for `CC1CCCN(CC(O)COc2ccc3c(c2)OCO3)C1` (configuration not stated), the inhibition is 18.9%.
Turning to `Cc1cccc(N2CCN(C(=O)CN(C)S(=O)(=O)c3ccc4c(c3)CCC(=O)N4)CC2)c1C`, the inhibition was 0.348%.

What is called inhibition is the change of the read-out against control, counted positive when it falls.
